The sample as a whole holds a higher share of hits than the screen did.
IDE exosite inh – exo-site inhibitors of human insulin-degrading enzyme | z-score at 20 µM | P14735 | purified IDE, FL-6b probe fluorescence polarization; hits give low values | 17,000 tested, 6.3% active;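 active means z-score of -3 or lower, meaning strong loss of probe binding signal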;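 further: His-tagged human IDE residues 42-1019 made in E. coli with 30 nM FL-6b probe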
Target sequence (P14735 42-1019 limits assumed): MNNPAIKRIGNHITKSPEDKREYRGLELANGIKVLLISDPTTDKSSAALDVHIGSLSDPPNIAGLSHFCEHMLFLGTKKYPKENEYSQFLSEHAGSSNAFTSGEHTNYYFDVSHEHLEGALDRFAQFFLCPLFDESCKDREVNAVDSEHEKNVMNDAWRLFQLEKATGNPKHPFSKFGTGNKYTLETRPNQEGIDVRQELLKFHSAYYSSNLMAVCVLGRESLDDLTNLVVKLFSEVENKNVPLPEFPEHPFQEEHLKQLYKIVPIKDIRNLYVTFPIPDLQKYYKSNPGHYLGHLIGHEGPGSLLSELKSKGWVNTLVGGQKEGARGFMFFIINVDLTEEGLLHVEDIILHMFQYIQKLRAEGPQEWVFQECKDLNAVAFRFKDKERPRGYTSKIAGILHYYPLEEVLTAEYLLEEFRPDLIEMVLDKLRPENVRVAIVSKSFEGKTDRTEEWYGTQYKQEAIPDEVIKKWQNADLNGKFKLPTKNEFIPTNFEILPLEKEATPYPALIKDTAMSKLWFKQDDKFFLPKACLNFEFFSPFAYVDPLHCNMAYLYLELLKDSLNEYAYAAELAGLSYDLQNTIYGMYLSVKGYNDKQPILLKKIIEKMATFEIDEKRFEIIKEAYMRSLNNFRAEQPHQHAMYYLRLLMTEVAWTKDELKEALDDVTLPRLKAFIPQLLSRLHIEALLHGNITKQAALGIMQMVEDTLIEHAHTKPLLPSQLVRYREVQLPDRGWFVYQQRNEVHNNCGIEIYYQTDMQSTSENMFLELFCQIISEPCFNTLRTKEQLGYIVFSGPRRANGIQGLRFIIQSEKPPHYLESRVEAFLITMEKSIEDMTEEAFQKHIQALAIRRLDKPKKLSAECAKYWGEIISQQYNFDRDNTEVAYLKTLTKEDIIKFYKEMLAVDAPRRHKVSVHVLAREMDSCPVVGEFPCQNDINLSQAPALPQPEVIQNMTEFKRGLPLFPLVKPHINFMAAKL
The depositor's hits bear a star; ! = repeats disagree.

SMILES | IDE exosite inh
COc1cc(CN2[C@@H]3CNC[C@H]2C3c2ccc(-c3ccccc3)cc2)cc(OC)c1 (stereo not given in full) | -2.4
CC[C@@H]1CC=CC[C@@H](C)Oc2ccccc2C(=O)N(C)[C@@H](C)C(=O)N1 (mixture of isomers) | 1.5
CNC[C@@H]1OCc2cnnn2CCCC(=O)N([C@H](C)CO)C[C@@H]1C | -0.56
O=C(CN1CCOCC1)N1CCCCN2[C@H](CO)[C@@H](c3ccc(C#Cc4ccccc4)cc3)[C@H]2C1 | -3.3*
O=S(=O)(Cc1ccccc1)N1CCCCN2[C@H](CO)[C@@H](c3ccc(C#Cc4ccccc4)cc3)[C@H]2C1 | 5.1
COc1cccc(C(=O)Nc2ccc3c(c2)C(=O)N(C)[C@@H]2CC[C@@H](CC(=O)N[C@H](C)c4ccccc4)O[C@H]2CO3)c1 | -1.6
CCCNC(=O)N1CC(=O)N2[C@H](C1)[C@H](c1ccc(-c3ccc(F)cc3)cc1)[C@@H]2CO | -0.28
COc1ccccc1-c1ccc2c(c1)O[C@@H](CN(C)CC1CCOCC1)[C@@H](C)CN([C@@H](C)CO)S2(=O)=O | 0.31
Cc1cccc(-c2ccc([C@@H]3[C@@H](CO)N4CCCCN(Cc5ccncc5)C[C@H]34)cc2)c1 | -5*
C[C@@H]1CN([C@@H](C)CO)C(=O)c2cc(NC(=O)Nc3cccc4ccccc34)ccc2O[C@@H](C)CCCCO[C@@H]1CN(C)S(=O)(=O)c1cn(C)cn1 | -3.9*
CCCC#Cc1ccc([C@H]2[C@H]3CN(C(=O)c4cccc(F)c4)CC(=O)N3[C@H]2CO)cc1 | 0.11
COCC#Cc1ccc([C@H]2[C@H]3CN(C(=O)NC4CCCC4)CCCCN3[C@H]2CO)cc1 | -0.15
CC(C)NC(=O)Nc1ccc2c(c1)C(=O)N([C@H](C)CO)C[C@@H](C)[C@H](CN(C)C(=O)C1CCCCC1)OCCCC[C@H](C)O2 | 1.9
C/C=C/c1ccc([C@H]2[C@@H](CO)N(C(=O)CC)[C@H]2CNC(=O)c2ccncc2)cc1 | 0.46
O=C(Nc1cc(F)ccc1F)N1CCCCN2[C@H](CO)[C@H](c3ccc(-c4cncnc4)cc3)[C@H]2C1 | 0.91
O=C(c1ccc2c(c1)OCO2)N1C[C@@H]2N[C@H](C1)C2c1ccc(-c2ccccc2F)cc1 (stereo not given in full) | -2.8
Cc1ccccc1-c1ccc([C@@H]2[C@@H](CO)N3C(=O)CN(S(C)(=O)=O)C[C@@H]23)cc1 | -13*
O=C(c1cccc(F)c1)N1CC(=O)N2[C@H](CO)[C@@H](c3ccc(C#Cc4ccc(F)cc4)cc3)[C@@H]2C1 | 1.3
O=C(Nc1ccc(C(F)(F)F)cc1)N[C@@H]1C=C[C@H](CC(=O)N2CCCCC2)O[C@H]1CO | 0.65
COc1cccc(C#Cc2ccc([C@@H]3[C@@H](C#N)N(C(=O)C4CCCCC4)[C@H]3CO)cc2)c1 | 2.4
N#C[C@H]1[C@@H](c2ccccc2C2=CCCCC2)[C@@H](CO)N1C(=O)C1CCOCC1 | 0.48
COc1ccc2c3c(n(C)c2c1)[C@@H](CO)N(Cc1ccccc1OC)CC31CCN(CC2CC2)CC1 | -1.7
C/C=C/c1ccc([C@H]2[C@@H](CNC(C)=O)N(C(=O)Cc3ccncc3)[C@H]2CO)cc1 | 0.51
COc1cccc(NC(=O)N2CC(=O)N3[C@H](C2)[C@H](c2ccc(C4=CCCCC4)cc2)[C@@H]3CO)c1 | -0.86
COCC#Cc1ccc([C@@H]2[C@H](CO)N3CCCCN(C(=O)COC)C[C@@H]23)cc1 | 1.8
SMILES | IDE exosite inh
C[C@@H]1COCn2nncc2CC[C@H](Cc2cccc(Cl)c2)C(=O)N1 | 0.17
O=C(c1ccccc1F)N1CC(=O)N2[C@H](CO)[C@@H](c3ccc(C#Cc4ccccc4)cc3)[C@@H]2C1 | 0.93
CN(C)C(=O)c1cccc(-c2ccc([C@@H]3[C@H](CO)N4CCCCN(C(=O)C5CCC5)C[C@@H]34)cc2)c1 | 3.9
O=C(Nc1ccc(F)cc1)N1CCCCN2[C@H](CO)[C@@H](c3ccc(C#Cc4ccccc4)cc3)[C@@H]2C1 | 3.6
C[C@@H]1CN([C@H](C)CO)C(=O)c2cc(-c3ccc(F)cc3)cnc2O[C@H]1CN(C)S(C)(=O)=O | 0.58
Cc1cccc(-c2ccc([C@@H]3[C@@H](CO)N4CCCCN(S(=O)(=O)c5ccccc5C)C[C@@H]34)cc2)c1 | -20*
O=C(CN1CCOCC1)N1CC(=O)N2[C@H](CO)[C@@H](c3ccc(-c4ccccc4)cc3)[C@H]2C1 | 3.1
CC(C)NC(=O)N1CCCCN2[C@H](CO)[C@H](c3ccc(C#C[C@H](C)O)cc3)[C@@H]2C1 | -0.26
COCC#Cc1ccc([C@H]2[C@H]3CN(C(=O)CN4CCOCC4)CC(=O)N3[C@H]2CO)cc1 | 0.023
CN(C)CC(=O)N1CCCCN2[C@@H](CO)[C@@H](c3ccc(/C=C/c4ccccc4)cc3)[C@@H]2C1 | -12*
COC(=O)c1ccc(CN2CC(=O)N3[C@H](CO)[C@H](c4ccc(-c5cccnc5)cc4)[C@H]3C2)cc1 | -1.1
COc1cccc(C#Cc2ccc([C@H]3[C@H](CO)N4C(=O)CN(C(=O)C5CC5)C[C@@H]34)cc2)c1 | -4.6*
Cc1cccc(-c2ccc([C@H]3[C@H](CO)N4C(=O)CN(C(=O)c5ccccc5)C[C@@H]34)cc2)c1 | -7.4*
N#Cc1ccc(-c2ccc([C@@H]3[C@H](CO)N4CCCCN(S(=O)(=O)c5ccccc5)C[C@@H]34)cc2)cc1 | 2.5
Cc1noc(C)c1NC(=O)N1C[C@H](O)COC[C@H]2O[C@@H](CC(=O)N[C@H]3CCN(Cc4ccccc4)C3)CC[C@@H]21 | -1.6
O=S(=O)(c1ccccc1)N1CCCCN2[C@H](CO)[C@H](c3ccc(C#Cc4ccccc4)cc3)[C@@H]2C1 | 3.7
C[C@H](CO)N1C[C@H](C)[C@@H](CN(C)C(=O)NC2CCCC2)OCc2cnnn2CCCC1=O | -1.1
CN(C)CC#Cc1ccc([C@H]2[C@H]3CN(CC4CCOCC4)CCCCN3[C@H]2CO)cc1 | 1.1
CNC[C@@H]1OCCCC[C@H](C)Oc2ccc(NS(=O)(=O)c3ccc(F)cc3)cc2C(=O)N([C@@H](C)CO)C[C@H]1C | 0.74
O=C(NC[C@@H]1[C@H](c2ccccc2)[C@H](CO)N1Cc1ccccn1)C1CCCC1 | 0.45
O=C(NC[C@H]1[C@@H](c2ccccc2)[C@@H](CO)N1CC1CCCC1)c1cccnc1 | 0.35
Cc1ccccc1-c1ccc(C2[C@H]3CNC[C@@H]2N3C(=O)Nc2ccc(Cl)cc2)cc1 (stereo not given in full) | -3.6*!
Cc1ccc(-c2ccccc2[C@@H]2[C@@H](C#N)N(C(=O)Cc3cccnc3)[C@@H]2CO)cc1 | 2.4
COc1ccc(S(=O)(=O)N2[C@@H]3CNC[C@H]2C3c2ccc(-c3ccncc3)cc2)cc1 (stereo not given in full) | 3.1
CN(C)CC(=O)N1[C@H](C#N)[C@H](c2ccc(-c3ccccc3F)cc2)[C@H]1CO | 1.7
SMILES | IDE exosite inh
CO[C@H]1CN(C)C(=O)c2cc(NC(=O)NC(C)C)ccc2OC[C@@H](C)N(Cc2ccccc2)C[C@H]1C | 0.18
C/C=C/c1ccc([C@@H]2[C@@H](CO)N(C(C)=O)[C@@H]2CNC(=O)c2ccccc2)cc1 | -0.33
O=C(NCC[C@@H]1CC[C@H](NC(=O)c2ccccc2F)[C@H](CO)O1)c1cnccn1 | 0.46
CCCN(C[C@@H]1N[C@@H](CO)[C@H]1c1ccc(-c2cccnc2)cc1)C(C)=O | 1.1
O=C(c1cnccn1)N1CC(=O)N2[C@@H](CO)[C@H](c3ccc(-c4cccc(F)c4)cc3)[C@@H]2C1 | -2.3
CC[C@@H]1C/C=C\CCNC(=O)CCC(=O)N1 | -1.1
Cc1cccc(-c2ccc([C@H]3[C@H](CO)N4CCCCN(C(=O)c5ccncc5)C[C@@H]34)cc2)c1 | -1.4

High-throughput results as filed in PubChem BioAssay.
